Screen size: about 290,000 compounds; about 4,200 (1.4%) were called active. The sample as a whole holds a higher share of actives than the screen did. A number with no mark means an inactive call.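 Rule for the calls: active = binding response more than 3 SD above or below the average of its plate-row segment, actives on both sides; inconclusive = wells at one plate position flagged as instrument error; inactive = the rest.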

In the experiment the target is Mitogen-activated protein kinase kinase kinase 3 (Homo sapiens) (UniProt Q99759). Put plainly: compounds raising or lowering MEK5 association with MEKK3 PB1 – biochemical, wildtype MEKK3, multiplex bead flow cytometry, Alexa488-MEK5, primary screen (AID 1529).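 Note: Alexa488 bead fluorescence after subtracting the streptavidin-only scavenger bead signal.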 The note with it: bead-based flow cytometry, Alexa488-MEK5 binding to MEKK3; at 10 µM; actives lie on both sides. Background: In flow cytometry, cells or beads pass a laser one at a time.
Mitogen-activated protein kinase kinase kinase 3 (Homo sapiens), sequence (Q99759 whole entry, looked up): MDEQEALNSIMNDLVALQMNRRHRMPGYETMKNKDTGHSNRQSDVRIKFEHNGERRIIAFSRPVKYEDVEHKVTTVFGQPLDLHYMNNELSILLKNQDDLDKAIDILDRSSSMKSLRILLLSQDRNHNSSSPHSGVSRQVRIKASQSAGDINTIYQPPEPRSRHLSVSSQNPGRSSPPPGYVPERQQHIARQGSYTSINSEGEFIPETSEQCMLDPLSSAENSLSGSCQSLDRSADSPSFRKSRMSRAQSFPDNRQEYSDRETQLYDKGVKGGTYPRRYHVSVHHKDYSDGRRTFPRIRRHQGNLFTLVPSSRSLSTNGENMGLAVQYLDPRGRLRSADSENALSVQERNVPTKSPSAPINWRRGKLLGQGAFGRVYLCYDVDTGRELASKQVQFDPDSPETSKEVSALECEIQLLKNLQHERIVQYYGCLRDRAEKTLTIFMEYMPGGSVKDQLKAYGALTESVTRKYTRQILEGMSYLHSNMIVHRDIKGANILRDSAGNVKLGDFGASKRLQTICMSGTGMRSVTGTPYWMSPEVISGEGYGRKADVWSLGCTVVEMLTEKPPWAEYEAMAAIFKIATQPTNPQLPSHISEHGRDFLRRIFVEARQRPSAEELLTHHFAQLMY
For `O=C(COC(=O)c1ccccc1)Nc1ccc(Cl)cc1C(=O)c1ccccc1`, the binding response (% of control) was 131% (active).
As for `Cc1ccsc1C(=O)C1CCCN(Cc2ccc(O)cc2)C1` (stereo not given), the figure is 96%; as for `COc1cccc(C(=O)N2C[C@H]3C[C@@H](C2)c2cccc(=O)n2C3)c1`, 98%; as for `CN(C)CC1Oc2ccccc2OC1(O)c1ccccc1` (stereo not given), 106%.
As for `CN(C)C(=O)Oc1ccc2c(c1)O/C(=C\c1ccccc1)C2=O`, the figure is 102%; as for `CC[C@H]1CC2CN3CCc4c([nH]c5ccccc45)C(C(=O)OC)(C2)C13` (stereo not given in full), 99%; as for `Cc1ccc(CN2CCCC(C(=O)c3ccc4c(c3)OCO4)C2)cc1C` (stereo not given), 49% [inhibitor] (active).
As for `CNCC(O)c1cc(F)c(OCc2ccccc2)c(OCc2ccccc2)c1F` (stereo not given), the figure is 103%.
Take `NCC(O)c1ccc(O)cc1` (stereo not given): the binding response (% of control) was 74% [inhibitor] (active).
Consider `COc1cccc(OC)c1C(=O)NC(=S)N1C[C@H]2C[C@H](C1)c1cccc(=O)n1C2`, for which the binding response (% of control) was 103%.
As for `COC(=O)C1=C(c2cc3ccccc3s2)C[C@@H]2CC[C@H]1N2C(=O)NCc1cccc2ccccc12`, the figure is 105%; as for `CN1CCN(C(=S)SCC(=O)Nc2ccc(Cl)cc2C(=O)c2ccccc2)CC1`, 108%; as for `CCCn1c(C(=O)c2ccccc2OC)nc2ccccc21`, 98%.
In the case of `COc1ccc(-c2nn(CCC#N)cc2C(=O)Nc2ccc(C(C)=O)cc2)cc1`, the binding response (% of control) is 111%.
As for `O=C(Cc1ccccc1[N+](=O)[O-])N1CCN(Cc2ccc3c(c2)OCO3)CC1`, the figure is 46% [inhibitor] (active); as for `COC(=O)C1=C(c2cc3ccccc3o2)C[C@@H]2CC[C@H]1N2C(=O)NC1CCCCC1`, 103%; as for `COC(=O)C1=C(c2ccccc2)C[C@@H]2CC[C@H]1N2C(=O)N1CCCCC1`, 102%.
As to `COc1ccc2c(c1O)-c1cccc3c1[C@@H](C2)N(C)CC3`, the binding response (% of control) was 95%.
As for `O=C(CCNS(=O)(=O)c1ccccc1)Nc1ccc(Cl)cc1C(=O)c1ccccc1`, the binding response (% of control) was 107%.
As for `Cc1cc(=O)oc2c(C)c(OCC(=O)N3CCN(Cc4ccc5c(c4)OCO5)CC3)ccc12`, the figure is 106%; as for `COC(=O)C1=C(c2cc3ccccc3s2)C[C@@H]2CC[C@H]1N2C(=O)NC(C)C`, 108%; as for `Cc1ccc(N2C(=O)NC(=O)C(CCc3ccncc3)(Cc3cccc(Cl)c3Cl)C2=O)cc1` (stereo not given), 138% (active).
In the case of `COc1ccc(C(=O)C2CCCN(Cc3ccc(C)s3)C2)cc1OC` (stereo not given), the binding response (% of control) was 103%.
On to `O=C1NC(=O)C(CCc2ccccn2)(Cc2cccc(Cl)c2Cl)C(=O)N1c1ccc(Br)cc1` (stereo not given), for which the binding response (% of control) was 89%.
For the compound `CCOc1ccc(CN(CCCl)CCCl)cc1C(=O)OC`, the binding response (% of control) is 111%.
With `COc1ccc2c(c1)[C@]13CCCCC1C(C2)N(C)CC3` (stereo not given in full), the binding response (% of control) is 100%.
As for `CN(C)CC1CCCCC1OC(=O)c1ccc(Cl)c(Cl)c1` (stereo not given), the figure is 135% (active); as for `COC(=O)C1=C(c2cc3ccccc3s2)C[C@@H]2CC[C@H]1N2C(=O)NCCO`, 107%; as for `Fc1ccc(N2CCN(Cc3ccc4c(c3)OCO4)CC2)cc1`, 98%.
As to `COc1ccc2[nH]c3c(c2c1)CCN[C@H]3C`, the binding response (% of control) was 105%.
